# Results taken from the supplement of paper PMC12494721.
# Structures can show the parent of a compound that is named as a salt.
# Assays:
# Settings in all cases: incubation time: 27 h, anaerobic, 37 °C;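 for the amine columns active = adjusted P below 0.05 in both replicates with a change the same way and a mean fold change under 0.8 or over 1.25; inactive = the rest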
# [1] = tested on: Clostridium sporogenes DSM 1664; experiment: growth (OD595) fold change vs plate DMSO controls (fold change (ratio)); higher = more growth
# Method in brief: (§1)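 Each value is the mean of 2 biological replicates, and fold changes above 1.5 were set to NA. The underlying readings were taken at 595 nm from shaken anaerobic mGAM cultures in 96-well plates after 27 h at 37 °C. They were blank-subtracted, corrected for compound background using 20 µM compound solutions in water, and converted to OD with a calibration factor of 5. Growth is the fold change relative to the median of the plate DMSO controls.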
# [2] = tested on: Escherichia coli IAI1; experiment: as above
# Method in brief: as §1
# [3] = tested on: Klebsiella aerogenes DSM 30053; experiment: as above
# Method in brief: as §1
# [4] = tested on: Ruminococcus gnavus DSM 108212; experiment: as above
# Method in brief: as §1
# [5] = tested on: Klebsiella aerogenes DSM 30053; experiment: fold change of Histamine concentration vs plate DMSO controls (fold change (ratio)); higher = more amine produced, active = hit call of the paper (significant change in both replicates, either direction)
# Method in brief: (§2)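 Amines were quantified by LC–triple-quadrupole MS in dynamic MRM mode against external calibration curves, with drift correction within each batch. The samples were whole anaerobic mGAM cultures of four gut bacterial strains, grown for 27 h at 37 °C in 80 µL wells and extracted with cold acetonitrile/methanol with 0.1% formic acid, then centrifuged. Values are reported as fold change over DMSO controls on the same plate. The mean of 2 biological replicates is given.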
# [6] = tested on: Clostridium sporogenes DSM 1664; experiment: fold change of Tryptamine concentration vs plate DMSO controls (fold change (ratio)); higher = more amine produced, active = hit call of the paper (significant change in both replicates, either direction)
# Method in brief: as §2
# [7] = tested on: Ruminococcus gnavus DSM 108212; experiment: as above
# Method in brief: as §2
# [8] = tested on: Escherichia coli IAI1; experiment: fold change of Putrescine concentration vs plate DMSO controls (fold change (ratio)); higher = more amine produced, active = hit call of the paper (significant change in both replicates, either direction)
# Method in brief: as §2
# [9] = tested on: Klebsiella aerogenes DSM 30053; experiment: as above
# Method in brief: as §2
# [10] = tested on: Escherichia coli IAI1; experiment: fold change of Cadaverine concentration vs plate DMSO controls (fold change (ratio)); higher = more amine produced, active = hit call of the paper (significant change in both replicates, either direction)
# Method in brief: as §2
# [11] = tested on: Klebsiella aerogenes DSM 30053; experiment: as above
# Method in brief: as §2
# [12] = tested on: Ruminococcus gnavus DSM 108212; experiment: fold change of 2-Phenylethylamine concentration vs plate DMSO controls (fold change (ratio)); higher = more amine produced, active = hit call of the paper (significant change in both replicates, either direction)
# Method in brief: as §2
SMILES,growth [1],growth [2],growth [3],growth [4],fold change of Histamine concentration [5],fold change of Tryptamine concentration [6],fold change of Tryptamine concentration [7],fold change of Putrescine concentration [8],fold change of Putrescine concentration [9],fold change of Cadaverine concentration [10],fold change of Cadaverine concentration [11],fold change of 2-Phenylethylamine concentration [12]
CC(C)(Oc1ccc(C2CC2(Cl)Cl)cc1)C(=O)O (centres undefined) [Ciprofibrate] (20 µM),0.861,0.88,0.891,0.992,1.01 (inactive),1.04 (inactive),0.951 (inactive),1.01 (inactive),1 (inactive),1.03 (inactive),0.992 (inactive),0.949 (inactive)
CC(=O)/N=c1/sc(S(N)(=O)=O)nn1C [Methazolamide] (20 µM),1.08,1.07,1.01,0.848,0.962 (inactive),1.02 (inactive),1.07 (inactive),0.979 (inactive),0.981 (inactive),0.958 (inactive),0.996 (inactive),1.12 (inactive)
CCN1CCC[C@H]1CNC(=O)c1c(OC)ccc(Br)c1OC [Remoxipride hydrochloride] (20 µM),1.09,1.03,0.988,1.01,1.04 (inactive),0.946 (inactive),0.945 (inactive),0.998 (inactive),1.02 (inactive),1.03 (inactive),0.989 (inactive),0.92 (inactive)
CNCc1cc(-c2ccccc2F)n(S(=O)(=O)c2cccnc2)c1 [Vonoprazan] (20 µM),1.08,0.967,0.975,1.04,1.04 (inactive),1 (inactive),1.02 (inactive),0.503 (inactive),1 (inactive),0.483 (inactive),0.982 (inactive),0.999 (inactive)
Cn1ccnc1S [Methimazole] (20 µM),1.17,1.11,0.998,1.13,1.04 (inactive),0.989 (inactive),0.998 (inactive),1.17 (inactive),1 (inactive),0.976 (inactive),0.984 (inactive),0.993 (inactive)
COc1cc(Nc2c(C#N)cnc3cc(OCCCN4CCN(C)CC4)c(OC)cc23)c(Cl)cc1Cl [Bosutinib] (20 µM),0.991,0.99,1.05,1.16,0.973 (inactive),0.96 (inactive),0.942 (inactive),1.02 (inactive),1 (inactive),1.02 (inactive),1.01 (inactive),0.989 (inactive)
CC(N/C(=N\C#N)Nc1ccncc1)C(C)(C)C (centres undefined) [Pinacidil monohydrate] (20 µM),0.925,1,0.98,1.13,1.08 (inactive),0.982 (inactive),1.09 (inactive),1 (inactive),1 (inactive),1.04 (inactive),0.981 (inactive),1.1 (inactive)
CC(=O)Oc1ccccc1C(=O)Nc1ncc([N+](=O)[O-])s1 [Nitazoxanide] (20 µM),0.00234,0.925,0.915,0.11,0.982 (inactive),0.0219 (active),0.045 (active),1.02 (inactive),0.982 (inactive),1.25 (inactive),1.01 (inactive),0.0405 (active)
CN(Cc1cnc2nc(N)nc(N)c2n1)c1ccc(C(=O)N[C@@H](CCC(=O)O)C(=O)O)cc1 [Amethopterin] (20 µM),1.08,1.02,1.09,1.42,0.922 (inactive),0.975 (inactive),0.892 (inactive),1 (inactive),1 (inactive),1 (inactive),1.02 (inactive),0.832 (inactive)
Cc1[nH]cnc1CN1CCc2c(c3ccccc3n2C)C1=O [Alosetron hydrochloride] (20 µM),1.17,0.97,1.02,1.13,0.979 (inactive),1.04 (inactive),0.996 (inactive),0.971 (inactive),1.02 (inactive),0.945 (inactive),1.01 (inactive),0.975 (inactive)
CCN1CCC[C@H]1CNC(=O)c1c(O)c(Cl)cc(Cl)c1OC [Raclopride] (20 µM),1.03,1.25,0.996,0.999,0.961 (inactive),1.06 (inactive),1 (inactive),1.19 (inactive),0.97 (inactive),0.944 (inactive),0.983 (inactive),0.991 (inactive)
CCCc1nc(C)c2c(=O)nc(-c3cc(S(=O)(=O)N4CCN(CC)CC4)ccc3OCC)[nH]n12 [Vardenafil] (20 µM),1.15,0.975,1.01,1.27,1.03 (inactive),0.992 (inactive),1.05 (inactive),1.01 (inactive),1.01 (inactive),1.02 (inactive),1.01 (inactive),1.07 (inactive)
